# Test results taken from PubChem BioAssay (NCATS).
# Results filed as inconclusive are left out. Active and inactive are the calls of the source. Unless noted, calls come from the whole dose curve; as a rule, active = well fitted curve in the direction sought with a large enough effect; inconclusive = small, poorly fitted or top-dose-only effect, or another doubt; inactive = no such curve, though single readings can be large; an effect the other way counts as inactive or inconclusive.
# Columns and labels:
# [1] = biological target: Lysosomal acid glucosylceramidase (Homo sapiens) (UniProt P04062); assay: Glucocerebrosidase-p2 (AID 348; in the data active = potency below about 10 µM; note: potency is the fitted concentration of half-maximal effect); details: purified GBA, blue fluorogenic substrate, 40 min
# Summary of the method: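 Compounds titrated from 0.6 nM upwards against 0.2 nM enzyme in pH 5.9 citric acid/KH2PO4, taurocholate, tween-20; blue fluorogenic substrate 80 uM, 40 min room temperature, stopped and read Ex 365/Em 440 for AC50.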
# [2] = AP1 Signaling Pathway (AID 357; active = well fitted curve in either direction with a large enough effect, not every such curve was filed as active; note: % is set by controls: 0 for no effect and ±100 for the full control effect); details: ME-180 AP-1-bla reporter, EGF-induced, beta-lactamase ratio, 5 h; at 7.69 µM (top of the series) unless noted
# Summary of the method: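 AP-1-bla ME-180 cells with beta-lactamase reporter under AP-1 response element, stimulated with EC50 EGF; compounds titrated, 5 hours at 37 degrees Celsius. CCF4 read at 460/530 nm ratio; positive and negative modulators judged by AC50.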
# [3] = biological target: Cytochrome P450 1A2 (Homo sapiens) (UniProt P05177); assay: p450-cyp1a2 (AID 410; calls by dose curve; note: potency is the fitted concentration of half-maximal effect;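 for activity change, negative = inhibition: -100% = full effect of reference inhibitor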)
# Summary of the method: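 Inhibition was calculated relative to 57 uM furafylline (full inhibition). The reaction used human CYP1A2 at 20nM with Luciferin-ME at its Km, 100uM, driven by an NADPH-regenerating system for 60 min at room temperature.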
# [4] = NFAT Signaling Pathway (AID 444; active = well fitted curve in either direction with a large enough effect, not every such curve was filed as active;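 note: carbachol stimulus at about its EC50 of 1 µM final; % is set by controls: 0 for no effect and ±100 for the full control effect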); details: Jurkat NFAT-bla M1, carbachol, beta-lactamase ratio, 5 h; at 7.69 µM (top of the series) unless noted
# Summary of the method: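 Read-out: CCF4 FRET ratio (460 nm/530 nm) after 1 h RT dye loading, used for %activity and AC50 from titration series. Cells: Jurkat NFAT-β-lactamase/M1 line, treated with compound plus 1 uM carbachol for 5 h, 37 °C.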
# [5] = Stat Signaling Pathway (AID 446; active = well fitted curve in either direction with a large enough effect, not every such curve was filed as active;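 note: ME-180 cervical cancer cells given 40 pM IL-6 alongside compound; SIE-controlled beta-lactamase reporter measured as 460/530 nm FRET emission ratio; % is set by controls: 0 for no effect and ±100 for the full control effect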); details: ME-180 SIE beta-lactamase reporter, IL-6 stimulated, 5 h; at 7.69 µM (top of the series) unless noted
# Summary of the method: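 Reporter line: ME-180 cervical carcinoma, SIE-beta-lactamase. Treatment: compound with 40 pM IL-6, 5 hrs, 37 C, in low-serum OPTI-MEM with 10 mM HEPES pH 7.3. Detection: 460/530 nm fluorescence.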
# [6] = biological target: Glucocorticoid receptor (Homo sapiens) (UniProt P04150); assay: GR-GFP Redistribution (AID 450;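 active = compounds whose dose series gives a full or clear partial fitted curve of increased nuclear translocation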; note: potency is the fitted concentration of half-maximal effect); details: U2OS GR-GFP nuclear translocation, laser cytometry, 2 h
# [7] = biological target: Glucocorticoid receptor (Homo sapiens) (UniProt P04150); assay: GR-EFC Redistribution (AID 451; calls by dose curve; note: potency is the fitted concentration of half-maximal effect); details: CHO-K1 GR-EFC translocation, beta-gal luminescence, 2 h
# Summary of the method: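 Translocation of GR-ED fusion to nuclear EA restores b-gal, read by luminescence after 1 h room-temperature detection. Engineered CHO-K1 biosensor cells, 1,000/well, exposed 2 h at 37 C to titrations up to 46 uM final.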
# [8] = biological target: Mitogen-activated protein kinase 10 (Mus musculus) (UniProt Q61831); assay: JNK3 AlphaScreen Assay (AID 530; active = well fitted curve in either direction with a large enough effect, not every such curve was filed as active;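 note: kinase came from lysate of stimulated human HepG2 cells; signal reports phosphorylation of biotinylated GST-cJun 1-79 at Ser73 with 10 µM ATP; % is set by controls: 0 for no effect and ±100 for the full control effect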)
# Summary of the method: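 Room-temperature AlphaScreen kinase assay; pre-activated HepG2 lysate as JNK3 source, biotin-GST-cJun(1-79) substrate, 10 uM ATP, compound 15 min preincubation.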
# [9] = biological target: 3',5'-cyclic-AMP phosphodiesterase 4B (Homo sapiens) (UniProt Q07343); assay: qHTS Assay for Inhibitors of PDE-IV (AID 607; active = well fitted activation curve with a large enough effect in the main read-out, with a control signal flat, not every such curve was filed as active; note: % of control where 0% means no effect)
# Summary of the method: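 Cell-based read-out of cAMP via a modified cyclic nucleotide-gated channel and membrane potential dye (535/590 nm) in HEK293 cells expressing PDE4 endogenously. Compounds tested up to 22.9 uM final; 100 uM RO 20-1724 reference.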
# [10] = qHTS Assay for Lipid Storage Modulators (AID 1519; calls by dose curve); details: Drosophila S3 cells, BODIPY lipid droplet/cell ratio, laser cytometry, cells loaded with oleic acid; for activity change, negative = inhibition: at 57.5 µM (top of the series)
# Summary of the method: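 Cells seeded at 5,000 per well were treated with compounds over a concentration series and loaded with oleic acid (400 uM, as added). Lipid droplet fluorescence (488 nm excitation, 500-530 nm channel) was read by laser-scanning cytometry and normalized to 20 uM Triacsin C.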
# [11] = biological target: Dual specificity protein kinase CLK4 (Homo sapiens) (UniProt Q9HAZ1); assay: qHTS Assay for Inhibitors of CDC-like Kinase 4 (Kinase-Glo Assay) (AID 1770); note: nearly all actives have a fitted effect of over 65% in size; note: potency is the fitted concentration of half-maximal effect
# Summary of the method: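 Luminescent ATP-depletion read-out (Kinase-Glo) after 4.5 h room-temperature reaction of Clk4 (25 nM final) with RS peptide (100 uM) and ATP (1 uM), pH 7.5 Tris buffer with MgCl2 and DTT.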
# [12] = Primary qHTS for small molecule stabilizers of the endoplasmic reticulum resident proteome: Secreted ER Calcium Modulated Protein (SERCaMP) assay (AID 1508630); note: % is set by controls: 0 for no effect and ±100 for the full control effect
# Summary of the method: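 GLuc-SERCaMP-expressing SH-SY5Y cells, pretreated 16 h with compound, are challenged with thapsigargin to empty ER calcium stores; after 4 h, coelenterazine is added directly to the medium and luminescence is imaged.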
# [13] = biological target: Cytochrome P450 2D6 (Homo sapiens) (UniProt P10635); assay: qHTS Assay for Inhibitors and Substrates of Cytochrome P450 2D6 (AID 891); note: potency is the fitted concentration of half-maximal effect; nearly all actives have a fitted effect of over 60% in size
# Summary of the method: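 Human CYP2D6 (5 nM) with 30 uM Luciferin-ME EGE (at Km) in 100 mM KPO4, compound preincubated 10 min, then NADPH regeneration system for 60 min at room temperature. Luciferin read by luminescence; normalized to 1.43 uM quinidine.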
# [14] = biological target: Dual specificity protein kinase CLK4 (Homo sapiens) (UniProt Q9HAZ1); assay: qHTS Assay for Inhibitors of CDC-like Kinase 4 (ADP-Glo Assay) (AID 1771); note: % is set by controls: 0 for no effect and ±100 for the full control effect; nearly all actives have a fitted effect of over 70% in size
# Summary of the method: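 Kinase reaction: Clk4 at 25 nM, RS repeat peptide substrate at 100 uM, ATP at 1 uM, 1 hr, room temperature. Product ADP detected as luciferase signal via ADP-Glo.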
# [15] = biological target: Dual specificity protein kinase CLK4 (Homo sapiens) (UniProt Q9HAZ1); assay: qHTS Assay for Inhibitors of CDC-like Kinase 4 (ADP-FP Assay) (AID 1795);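 note: recombinant human CLK4 phosphorylating RS repeat peptide at 1 µM ATP; % is set by controls: 0 for no effect and ±100 for the full control effect; nearly all actives have a fitted effect of over 60% in size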
# Summary of the method: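 Kinase activity was measured as ADP production using Transcreener orange tracer (4 nM) and ADP antibody (1 ug/mL) fluorescence polarization, with ADP calculated from a calibration curve. The 1 h reaction contained 6.25 nM Clk4, 1 uM ATP and 100 uM RS peptide at pH 7.5 with Mg2+.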
# [16] = biological target: Ubiquitin carboxyl-terminal hydrolase 1 (Homo sapiens) (UniProt O94782); assay: Inhibitors of USP1/UAF1: Pilot qHTS (AID 504865); note: nearly all actives have a fitted effect of over 35% in size; note: potency is the fitted concentration of half-maximal effect
# Summary of the method: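 Deubiquitinase activity followed as kinetic rhodamine fluorescence release from 150 nM Ub-Rho. 1 nM USP1/UAF1 with compound, after 15 min room-temperature preincubation, in HEPES pH 7.8 buffer containing TCEP, EDTA, BSA and Tween-20.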
# [17] = biological target: Cytochrome P450 2C9 (Homo sapiens) (UniProt P11712); assay: qHTS Assay for Inhibitors and Substrates of Cytochrome P450 2C9 (AID 883); note: potency is the fitted concentration of half-maximal effect; nearly all actives have a fitted effect of over 60% in size
# Summary of the method: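 Luminescent read-out of deoxyluciferin hydroxylation, normalized to 57uM sulphaphenazole (AC100). Reaction: 10nM enzyme, 100uM Luciferin-H (equal to KM), 25mM KPO4, 10 min compound preincubation, then 60 min with NADPH regeneration, both at 37C.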
# [18] = biological target: Cytochrome P450 3A4 (Homo sapiens) (UniProt P08684); assay: qHTS Assay for Inhibitors and Substrates of Cytochrome P450 3A4 (AID 884); note: potency is the fitted concentration of half-maximal effect; nearly all actives have a fitted effect of over 50% in size
# Summary of the method: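 20 nM human CYP3A4 with 25 uM Luciferin-PPXE (at KM) in 200 mM KPO4, preincubated 10 min with compound; NADPH regeneration started a 60 min RT reaction. Luciferin detected by luminescence, normalized to 57 uM ketoconazole as full inhibition.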
# [19] = biological target: Cytochrome P450 3A4 (Homo sapiens) (UniProt P08684); assay: qHTS Assay for Activators of Cytochrome P450 3A4 (AID 885); note: nearly all actives have a fitted effect of over 65% in size
# Summary of the method: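 Signal was normalized against complete inhibition by 57 uM ketoconazole. The reaction used 20nM CYP3A4 with 25uM Luciferin-PPXE, 10-min compound preincubation and a 60-min NADPH-supported step at RT.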
# [20] = measured here: cell count channel max response
# [21] = measured here: lipid channel max response
# Glucocorticoid receptor (Homo sapiens), sequence (P04150 whole entry, looked up, the tested form may be a part): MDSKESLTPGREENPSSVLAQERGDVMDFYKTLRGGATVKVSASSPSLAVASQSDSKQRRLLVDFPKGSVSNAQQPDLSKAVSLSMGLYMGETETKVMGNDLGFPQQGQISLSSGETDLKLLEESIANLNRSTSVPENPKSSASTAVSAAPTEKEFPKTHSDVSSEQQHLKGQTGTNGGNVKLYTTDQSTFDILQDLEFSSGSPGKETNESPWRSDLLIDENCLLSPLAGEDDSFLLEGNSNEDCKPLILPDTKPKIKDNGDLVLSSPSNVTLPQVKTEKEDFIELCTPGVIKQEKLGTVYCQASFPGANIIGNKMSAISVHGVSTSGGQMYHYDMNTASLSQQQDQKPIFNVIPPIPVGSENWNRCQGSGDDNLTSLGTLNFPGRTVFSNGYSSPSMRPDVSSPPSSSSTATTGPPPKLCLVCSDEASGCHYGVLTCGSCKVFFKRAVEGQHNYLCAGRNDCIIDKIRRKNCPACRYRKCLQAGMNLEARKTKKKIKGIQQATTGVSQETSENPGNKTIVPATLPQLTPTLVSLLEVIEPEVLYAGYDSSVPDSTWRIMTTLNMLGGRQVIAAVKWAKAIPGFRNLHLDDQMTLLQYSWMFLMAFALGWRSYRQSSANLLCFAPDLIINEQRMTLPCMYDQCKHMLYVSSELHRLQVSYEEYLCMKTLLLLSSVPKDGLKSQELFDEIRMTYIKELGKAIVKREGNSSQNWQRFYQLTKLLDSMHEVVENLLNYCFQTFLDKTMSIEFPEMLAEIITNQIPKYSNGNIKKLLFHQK
# Dual specificity protein kinase CLK4 (Homo sapiens), sequence (Q9HAZ1 whole entry, looked up): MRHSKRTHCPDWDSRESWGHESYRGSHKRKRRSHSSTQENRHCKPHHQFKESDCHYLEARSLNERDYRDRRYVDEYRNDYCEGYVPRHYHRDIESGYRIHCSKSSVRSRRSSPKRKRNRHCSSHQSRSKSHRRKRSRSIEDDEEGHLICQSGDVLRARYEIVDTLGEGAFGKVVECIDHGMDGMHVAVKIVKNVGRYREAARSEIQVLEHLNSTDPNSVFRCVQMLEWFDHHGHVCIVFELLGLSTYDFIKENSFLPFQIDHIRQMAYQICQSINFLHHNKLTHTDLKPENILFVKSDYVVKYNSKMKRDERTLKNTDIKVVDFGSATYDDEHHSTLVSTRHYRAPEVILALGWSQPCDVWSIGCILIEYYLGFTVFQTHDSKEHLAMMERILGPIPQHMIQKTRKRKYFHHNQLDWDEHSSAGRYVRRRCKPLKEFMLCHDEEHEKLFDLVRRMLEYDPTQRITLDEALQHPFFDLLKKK
# Lysosomal acid glucosylceramidase (Homo sapiens), sequence (P04062 whole entry, looked up): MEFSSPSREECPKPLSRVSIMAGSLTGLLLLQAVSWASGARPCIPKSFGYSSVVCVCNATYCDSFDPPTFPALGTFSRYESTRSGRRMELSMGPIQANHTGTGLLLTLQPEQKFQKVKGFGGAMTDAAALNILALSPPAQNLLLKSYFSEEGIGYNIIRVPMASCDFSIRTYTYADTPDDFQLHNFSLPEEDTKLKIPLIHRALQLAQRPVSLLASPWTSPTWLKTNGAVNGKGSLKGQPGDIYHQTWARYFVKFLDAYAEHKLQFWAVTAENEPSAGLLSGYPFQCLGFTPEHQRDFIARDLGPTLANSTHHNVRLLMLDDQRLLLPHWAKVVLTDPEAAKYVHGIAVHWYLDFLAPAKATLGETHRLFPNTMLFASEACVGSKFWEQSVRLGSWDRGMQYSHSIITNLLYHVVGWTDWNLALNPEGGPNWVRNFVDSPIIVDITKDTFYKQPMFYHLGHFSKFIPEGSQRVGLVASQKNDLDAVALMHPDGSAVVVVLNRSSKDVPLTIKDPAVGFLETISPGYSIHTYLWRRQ
# Cytochrome P450 1A2 (Homo sapiens), sequence (P05177 whole entry, looked up): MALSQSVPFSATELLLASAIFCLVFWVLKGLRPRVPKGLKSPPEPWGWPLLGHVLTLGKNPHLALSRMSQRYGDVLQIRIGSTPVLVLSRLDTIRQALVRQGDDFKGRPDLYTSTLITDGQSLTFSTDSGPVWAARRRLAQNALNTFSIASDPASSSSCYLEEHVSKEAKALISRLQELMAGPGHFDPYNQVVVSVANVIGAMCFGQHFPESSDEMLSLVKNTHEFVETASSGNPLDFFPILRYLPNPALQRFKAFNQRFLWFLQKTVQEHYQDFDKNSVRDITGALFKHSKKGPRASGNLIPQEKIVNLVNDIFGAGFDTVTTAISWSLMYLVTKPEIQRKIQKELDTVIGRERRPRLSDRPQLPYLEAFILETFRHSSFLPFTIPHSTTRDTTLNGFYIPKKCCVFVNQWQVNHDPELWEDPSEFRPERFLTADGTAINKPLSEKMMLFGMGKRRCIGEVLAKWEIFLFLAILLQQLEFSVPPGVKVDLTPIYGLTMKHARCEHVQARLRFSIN
# 3',5'-cyclic-AMP phosphodiesterase 4B (Homo sapiens), sequence (Q07343 whole entry, looked up): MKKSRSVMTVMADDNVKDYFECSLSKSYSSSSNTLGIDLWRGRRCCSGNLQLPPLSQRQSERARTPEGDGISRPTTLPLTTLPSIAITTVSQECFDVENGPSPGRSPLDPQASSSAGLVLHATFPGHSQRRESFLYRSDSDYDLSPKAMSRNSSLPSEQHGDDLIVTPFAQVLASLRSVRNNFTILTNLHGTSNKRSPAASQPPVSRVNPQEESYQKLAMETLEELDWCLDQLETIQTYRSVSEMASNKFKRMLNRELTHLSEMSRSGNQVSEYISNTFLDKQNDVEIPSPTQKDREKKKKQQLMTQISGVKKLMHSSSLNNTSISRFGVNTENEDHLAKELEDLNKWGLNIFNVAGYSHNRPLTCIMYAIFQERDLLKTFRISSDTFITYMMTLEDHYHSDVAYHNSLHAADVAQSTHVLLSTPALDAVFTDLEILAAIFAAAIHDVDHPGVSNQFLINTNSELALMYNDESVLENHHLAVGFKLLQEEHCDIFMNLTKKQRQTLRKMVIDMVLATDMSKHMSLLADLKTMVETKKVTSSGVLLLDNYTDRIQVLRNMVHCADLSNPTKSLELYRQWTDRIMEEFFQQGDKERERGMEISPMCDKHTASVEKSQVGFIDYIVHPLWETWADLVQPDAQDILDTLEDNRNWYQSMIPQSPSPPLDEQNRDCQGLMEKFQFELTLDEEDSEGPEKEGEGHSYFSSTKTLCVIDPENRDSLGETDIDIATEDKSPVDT
# Ubiquitin carboxyl-terminal hydrolase 1 (Homo sapiens), sequence (O94782 whole entry, looked up): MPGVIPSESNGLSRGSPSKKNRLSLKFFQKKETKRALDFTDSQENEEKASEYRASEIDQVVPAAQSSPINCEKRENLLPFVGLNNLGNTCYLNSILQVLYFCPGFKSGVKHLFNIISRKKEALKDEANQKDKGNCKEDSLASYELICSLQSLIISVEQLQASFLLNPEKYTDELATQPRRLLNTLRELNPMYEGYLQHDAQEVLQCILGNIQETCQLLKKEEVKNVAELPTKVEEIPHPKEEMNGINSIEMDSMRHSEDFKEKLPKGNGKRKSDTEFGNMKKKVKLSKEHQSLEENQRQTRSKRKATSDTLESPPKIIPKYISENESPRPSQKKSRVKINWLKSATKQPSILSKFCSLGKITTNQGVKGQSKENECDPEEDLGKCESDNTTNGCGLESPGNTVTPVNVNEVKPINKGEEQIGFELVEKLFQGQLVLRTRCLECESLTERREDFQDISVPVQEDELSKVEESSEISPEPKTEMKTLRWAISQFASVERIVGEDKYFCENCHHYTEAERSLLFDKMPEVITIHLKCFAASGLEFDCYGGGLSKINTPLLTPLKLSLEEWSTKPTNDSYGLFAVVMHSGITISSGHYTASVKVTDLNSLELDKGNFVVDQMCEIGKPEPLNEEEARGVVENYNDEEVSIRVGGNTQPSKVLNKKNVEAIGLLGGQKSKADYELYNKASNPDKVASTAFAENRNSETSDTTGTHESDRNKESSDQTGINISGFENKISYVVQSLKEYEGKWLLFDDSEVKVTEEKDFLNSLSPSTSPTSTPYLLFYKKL
# Cytochrome P450 3A4 (Homo sapiens), sequence (P08684 whole entry, looked up): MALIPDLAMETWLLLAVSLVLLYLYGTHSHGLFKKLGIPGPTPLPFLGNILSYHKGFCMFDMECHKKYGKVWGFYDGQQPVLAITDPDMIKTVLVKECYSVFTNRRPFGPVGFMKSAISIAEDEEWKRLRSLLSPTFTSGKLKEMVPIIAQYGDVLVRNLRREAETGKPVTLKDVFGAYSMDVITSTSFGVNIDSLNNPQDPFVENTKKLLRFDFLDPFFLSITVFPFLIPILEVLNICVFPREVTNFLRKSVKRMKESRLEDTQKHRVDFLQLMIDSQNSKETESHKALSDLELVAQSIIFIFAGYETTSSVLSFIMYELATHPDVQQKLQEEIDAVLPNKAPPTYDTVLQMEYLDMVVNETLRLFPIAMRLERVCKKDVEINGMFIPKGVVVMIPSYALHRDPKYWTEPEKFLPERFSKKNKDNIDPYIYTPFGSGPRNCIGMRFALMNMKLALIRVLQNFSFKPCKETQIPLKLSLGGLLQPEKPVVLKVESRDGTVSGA
# Cytochrome P450 2D6 (Homo sapiens), sequence (P10635 whole entry, looked up): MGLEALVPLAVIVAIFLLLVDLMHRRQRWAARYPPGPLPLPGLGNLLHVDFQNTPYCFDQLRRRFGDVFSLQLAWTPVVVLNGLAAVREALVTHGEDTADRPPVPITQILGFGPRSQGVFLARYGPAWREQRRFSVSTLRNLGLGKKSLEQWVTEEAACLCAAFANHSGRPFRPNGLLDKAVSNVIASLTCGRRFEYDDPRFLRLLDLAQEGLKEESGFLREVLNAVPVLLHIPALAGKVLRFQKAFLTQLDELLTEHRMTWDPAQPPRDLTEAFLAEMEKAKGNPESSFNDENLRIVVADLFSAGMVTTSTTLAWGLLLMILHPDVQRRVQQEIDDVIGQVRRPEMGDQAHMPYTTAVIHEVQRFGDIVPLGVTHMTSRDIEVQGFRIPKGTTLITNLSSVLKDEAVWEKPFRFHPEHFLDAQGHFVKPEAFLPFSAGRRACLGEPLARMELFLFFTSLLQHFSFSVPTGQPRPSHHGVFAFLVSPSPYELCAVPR
compound,measurement,setting,value
COCCNc1cc(-c2ccccc2C)ncn1,Potency,[1],> 11.4 µM (inactive)
same,"activity change, negative = inhibition",[2],5.04% (inactive)
same,Potency,[3],15.8 µM (active)
same,"activity change, negative = inhibition",[4],5.56% (inactive)
same,"activity, negative = inhibition",[5],13.1% (inactive)
same,Potency,[6],> 46 µM (inactive)
same,Potency,[7],> 46 µM (inactive)
same,outcome,[8],inactive
same,Potency,[9],inactive
same,"activity change, negative = inhibition",[10],6.88% (inactive)
same,max response,[10]; [20],3.79%
same,max response,[10]; [21],8.94%
same,Potency,[11],12.6 µM (active)
same,Potency,[12],inactive
CN(C)C(=O)c1ccc(-c2cncnc2N2CCNCC2)cc1,Potency,[1],> 11.4 µM (inactive)
same,"activity change, negative = inhibition",[2],-5.59% (inactive)
same,Potency,[3],inactive
same,"activity change, negative = inhibition",[4],10.6% (inactive)
same,"activity, negative = inhibition",[5],9.81% (inactive)
same,Potency,[6],> 46 µM (inactive)
same,Potency,[7],> 46 µM (inactive)
same,outcome,[8],inactive
same,Potency,[9],inactive
same,Potency,[13],7.94 µM (active)
same,"activity change, negative = inhibition",[10],5.34% (inactive)
same,max response,[10]; [20],16.8%
same,max response,[10]; [21],20.2%
same,Potency,[14],inactive
same,Potency,[15],inactive
same,Potency,[12],inactive
COc1ccc(-n2c(=O)cnc3cnc(N4CCOCC4)nc32)cc1,Potency,[1],> 11.4 µM (inactive)
same,"activity change, negative = inhibition",[2],4.95% (inactive)
same,"activity change, negative = inhibition",[4],1.82% (inactive)
same,"activity, negative = inhibition",[5],-10.3% (inactive)
same,Potency,[6],> 9.22 µM (inactive)
same,Potency,[7],> 46 µM (inactive)
same,outcome,[8],inactive
same,Potency,[9],inactive
same,"activity change, negative = inhibition",[10],6.91% (inactive)
same,max response,[10]; [20],0.0679%
same,max response,[10]; [21],8.45%
same,Potency,[11],28.2 µM (active)
same,Potency,[16],inactive
same,Potency,[12],inactive
O=c1c(-c2cc(F)cc(F)c2)nc2cncnc2n1-c1ccccc1,Potency,[1],> 11.4 µM (inactive)
same,"activity change, negative = inhibition",[2],-15.8% (inactive)
same,Potency,[3],12.6 µM (active)
same,"activity change, negative = inhibition",[4],-2.26% (inactive)
same,"activity, negative = inhibition",[5],-16.9% (inactive)
same,Potency,[6],> 9.22 µM (inactive)
same,Potency,[7],> 46 µM (inactive)
same,outcome,[8],inactive
same,"activity change, negative = inhibition",[10],6.93% (inactive)
same,max response,[10]; [20],22.2%
same,max response,[10]; [21],28.7%
same,Potency,[14],inactive
same,Potency,[15],inactive
same,Potency,[16],inactive
same,Potency,[12],inactive
COc1ccc(CNc2ncnc3ccc(-c4cccc(NS(C)(=O)=O)c4)cc23)c(OC)c1,Potency,[1],> 11.4 µM (inactive)
same,Potency,[3],7.94 µM (active)
same,"activity, negative = inhibition",[5],-11.9% (inactive)
same,Potency,[6],> 46 µM (inactive)
same,Potency,[7],> 46 µM (inactive)
same,outcome,[8],inactive
same,Potency,[17],0.501 µM (active)
same,Potency,[18],2 µM (active)
same,Potency,[19],inactive
same,"activity change, negative = inhibition",[10],-4.77% (inactive)
same,max response,[10]; [20],-8.13%
same,max response,[10]; [21],-11.3%
same,Potency,[11],11.2 µM (active)
same,Potency,[12],inactive
Cc1ccccc1-c1cc(NCc2ccccc2)ncn1,Potency,[1],> 11.4 µM (inactive)
same,"activity change, negative = inhibition",[2],19.4% (inactive)
same,Potency,[3],3.98 µM (active)
same,"activity change, negative = inhibition",[4],-13.3% (inactive)
same,Potency,[6],> 46 µM (inactive)
same,Potency,[7],> 46 µM (inactive)
same,outcome,[8],inactive
same,"activity change, negative = inhibition",[10],4.42% (inactive)
same,max response,[10]; [20],24.9%
same,max response,[10]; [21],28.2%
same,Potency,[11],inactive
same,Potency,[15],inactive
same,Potency,[16],20 µM (active)
same,Potency,[12],inactive
COc1ccc(-c2nc3cnc(Oc4ccccc4)nc3n(CCC#N)c2=O)cc1,Potency,[1],> 11.4 µM (inactive)
same,"activity change, negative = inhibition",[4],-15.1% (inactive)
same,"activity, negative = inhibition",[5],-20% (inactive)
same,Potency,[6],> 9.22 µM (inactive)
same,Potency,[7],> 46 µM (inactive)
same,outcome,[8],inactive
same,Potency,[9],inactive
same,"activity change, negative = inhibition",[10],1.13% (inactive)
same,max response,[10]; [20],-12.9%
same,max response,[10]; [21],-14%
same,Potency,[11],inactive
same,Potency,[16],inactive
same,Potency,[12],inactive
